Results: PubChem BioAssay AID651661 (Broad Institute, 2012)
The campaign covered roughly 350,000 compounds. About 2,300 (0.66%) were called active.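 The calls were made as follows: active = mean inhibition of at least 50% after viability correction, with every replicate also passing that limit; inconclusive = mean reaches 50% but only one of two replicates passes; inactive = the rest.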 The full list was thinned out, with actives kept by preference.

Assay: blockers of EWS/Fli transcriptional output – A673 cells, NR0B1 luciferase, luminescence, MLPCN library, primary screen (AID 651661);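 also: firefly luciferase signal divided by Alamar Blue viability fluorescence both relative to DMSO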
Settings: A673 NR0B1-luciferase reporter, viability-normalised; at 12.6 µM; hits give high values

Compound | inhibition
CC(=O)N(C)C[C@@H]1Oc2ncc(C#Cc3ccc(F)cc3)cc2C(=O)N([C@H](C)CO)C[C@@H]1C | -7.39% (inactive)
COc1cc(SC)ccc1C(=O)Nc1nc(C)cs1 | 76.2% (active)
COc1cccc(OC)c1C(=O)NC(=S)Nc1ccc(N2CCOCC2)c(Cl)c1 | -7.45% (inactive)
CCS(=O)(=O)N1CCC2(CC1)CN[C@H](CO)c1c2c2ccc(OC)cc2n1C | 8.2% (inactive)
COc1ccc(-c2csc3ncnc(N4CCN(S(=O)(=O)c5ccccc5C#N)CC4)c23)cc1 | 22.1% (inactive)
C[C@H]1CN([C@@H](C)CO)S(=O)(=O)c2ccc(-c3cccc(C#N)c3)cc2O[C@H]1CN(C)C(=O)c1ccccc1 | 4.97% (inactive)
S=C(c1ccc(-c2ccccc2)o1)N1CCCCC1 | -59.7% (inactive)
CCOC(=O)c1c(C)[nH]c2c1-c1ccccc1C(=O)C2=O | 75.3% (active)
C[C@@H]1CN([C@@H](C)CO)S(=O)(=O)c2ccc(C#Cc3ccccc3)cc2O[C@@H]1CN(C)C(=O)Nc1ccccc1 | 11% (inactive)
C[C@@H]1CN([C@@H](C)CO)C(=O)Cc2cc(NC(=O)CCCCCC(=O)Nc3ccccc3N)ccc2O[C@@H]1CN(C)C(=O)NC1CCCCC1 | 2.61% (inactive)
COc1ccc(Nc2ncnc3ccc(Br)cc23)c(OC)c1 | 72.3% (active)
C[C@H]1CCCCO[C@H](CN(C)C(=O)CCC(F)(F)F)[C@@H](C)CN([C@@H](C)CO)C(=O)c2cc(NC(=O)Cc3ccccc3)ccc2O1 | 6.65% (inactive)
Cc1ccc(S(=O)(=O)N(C)C[C@@H]2Oc3ccc(NS(=O)(=O)c4ccc(F)cc4)cc3CC(=O)N([C@@H](C)CO)C[C@H]2C)cc1 | -0.853% (inactive)
COc1ccc(-c2nc3c(s2)CCc2onc(-c4ccc(Br)cc4)c2-3)cc1 | 24.2% (inactive)
C=CCn1c(C)cc(C2=NNC(=NCC)SC2)c1C | 91.7% (active)
C[C@H](CO)N1C[C@H](C)[C@@H](CN(C)Cc2ccc(-c3ccccc3)cc2)Oc2ccc(NC(=O)CCCN(C)C)cc2CC1=O | 4.89% (inactive)
Cc1nc2ccccc2n1CC(=O)N/N=C/c1cccs1 | 3.45% (inactive)
CCC(=O)N1C[C@H](C)[C@@H](OC)CN(C)C(=O)c2cc(NC(=O)c3cnccn3)ccc2OC[C@@H]1C | 2.51% (inactive)
Cc1ccc(CS(=O)(=O)c2ncc(Cl)c(C(=O)Nc3nnc(C)s3)n2)cc1 | 67.7% (active)
CCCN1C[C@@H](C)[C@@H](OC)CN(C)C(=O)c2ccc(NC(=O)c3ccc(F)cc3)cc2OC[C@@H]1C | -2.15% (inactive)
Cc1ccc(-c2cn3cc(C)ccc3n2)cc1 | 66.7% (active)
COc1cccc(/C=C2\SC(=S)N(CCCC(=O)N3CCOCC3)C2=O)c1 | -15.9% (inactive)
O=C(Nc1ccc(F)cc1)c1ccc(S(=O)(=O)NCc2cccnc2)cc1 | 14.9% (inactive)
Cc1csc(NC(=O)c2ccc(-c3ccc(Cl)cc3Cl)o2)n1 | -14% (inactive)

Compound | inhibition
C[C@H]1CN([C@@H](C)CO)C(=O)Cc2cc(NS(=O)(=O)c3ccccc3)ccc2O[C@H]1CN(C)Cc1ccc(C(=O)Nc2ccccc2N)cc1 | -7.96% (inactive)
Cn1cnc(S(=O)(=O)N2CC[C@@H]3[C@H]2c2cc(C#Cc4cccc(F)c4)ccc2N[C@@H]3CO)c1 | 0.925% (inactive)
O=C(CCl)N(Cc1cccc([N+](=O)[O-])c1)c1cccc(Cl)c1 | 60% (active)
O=C(N[C@H]1CC[C@H](CCNS(=O)(=O)c2ccc(F)cc2)O[C@H]1CO)c1cccnc1 | -0.681% (inactive)
COCC(=O)Nc1ccc2c(c1)OC[C@@H](C)N(C(=O)c1cnccn1)C[C@H](C)[C@@H](OC)CN(C)C2=O | -0.326% (inactive)
NC1=CC(=O)C(=O)c2cccnc21 | 57.3% (active)
COc1ccc(-c2cc(NC(C)=O)c3ncc(-c4cc(OC)c(OC)c(OC)c4)n3c2)cn1 | 64.5% (active)
CCCC#Cc1ccc([C@H]2[C@H](CO)N3C(=O)CN(C(=O)c4ccc(F)cc4)C[C@@H]23)cc1 | -7.03% (inactive)
C[C@H]1CN([C@@H](C)CO)C(=O)c2cccc(NS(=O)(=O)c3ccc(F)cc3)c2O[C@@H]1CN(C)C | 1.9% (inactive)
Cc1nc(N=C(N)N)nc2c(C)cccc12 | 34.9% (inactive)
COC(=O)C[C@H]1C=C[C@H](NC(=O)Nc2ccc(C(F)(F)F)cc2)[C@@H](CO)O1 | -13.7% (inactive)
Cc1cccc(S(=O)(=O)N2C[C@@H]3[C@H](c4ccccc42)[C@@H](CO)N3C(=O)c2ccccc2)c1 | 1.99% (inactive)
Clc1ccc(Nc2ccc3ccccc3n2)cc1 | -53.3% (inactive)
C[C@H](CO)N1C[C@H](C)[C@H](CN(C)CC2CCCCC2)OCCCC[C@H](C)Oc2ccc(NS(=O)(=O)c3ccc(F)cc3)cc2C1=O | -7.04% (inactive)
COc1ccc(-c2cc(NC=O)c3ncc(-c4cccc(C(=O)N(C)C)c4)n3c2)c(OC)c1 | 8.25% (inactive)
O=C(Cc1ccccn1)N1CC(=O)N2[C@H](CO)[C@H](c3ccc(C#CCC4CCCC4)cc3)[C@@H]2C1 | -3.29% (inactive)
Cc1cc(-c2ccc(C)c(S(=O)(=O)Nc3ccc(S(N)(=O)=O)cc3)c2)on1 | 5.81% (inactive)
C[C@H](O)C#Cc1ccc2c(c1)O[C@H](CN(C)C(=O)C1CCCCC1)[C@@H](C)CN([C@H](C)CO)S2(=O)=O | 2.27% (inactive)
Cc1cccc(NS(=O)(=O)c2ccc(-c3cnc(C4CC4)o3)cc2)c1 | 53.1% (active)
COc1ccc2c3c(n(C)c2c1)[C@H](CO)N(Cc1ccccc1Cl)CC31CN(C(=O)CN(C)C)C1 | 6.01% (inactive)
Nc1c(C(=O)Nc2ccc3c(c2)OCCO3)nnn1Cc1ccccc1 | -100% (inactive)
CO[C@H]1CN(C)C(=O)c2cc(NC(C)=O)ccc2OC[C@H](C)N(C(=O)CN(C)C)C[C@@H]1C | -2.59% (inactive)
Cc1ccc(S(=O)(=O)Nc2ccc3c(c2)C(=O)N([C@@H](C)CO)C[C@H](C)[C@@H](CN(C)CC2CC2)O3)cc1 | -3.89% (inactive)
CCN(CC)CCCNC(=O)c1cc2c(=O)[nH]c3ccc(C)cc3c2s1 | 7.57% (inactive)

Compound | inhibition
O=C(/C=C/Sc1ncn[nH]1)c1ccc(Cl)cc1 | 67% (active)
CC(C)OC(=O)N(C)C[C@@H]1OCc2ccccc2-c2c(n(C)c3ccccc23)C(=O)N([C@H](C)CO)C[C@H]1C | 8.3% (inactive)
CCCNC(=O)N1C[C@@H](C)[C@@H](OC)CN(C)C(=O)c2ccc(NC(=O)C3CCC3)cc2OC[C@@H]1C | -1.5% (inactive)
O=C(C[C@H]1C[C@@H]2c3cc(NC(=O)C4CCOCC4)ccc3O[C@@H]2[C@H](CO)O1)NCC1CC1 | 2.22% (inactive)
O=C(O)C(=Cc1ccc([N+](=O)[O-])cc1)CCc1ccccc1 | 5.5% (inactive)
CO[C@H]1CN(C)C(=O)c2cc(NC(=O)C3CC3)ccc2OC[C@@H](C)N(CCc2ccccc2)C[C@H]1C | -1.43% (inactive)
COc1ccc2c3c(n(C)c2c1)[C@@H](CO)N(CC1CC1)CC31CN(C(=O)Nc2c(C)noc2C)C1 | -1.03% (inactive)
Cc1ccc(C)c(Cn2nnc3c(=O)[nH]c(C(=O)Nc4ccc(F)cc4)nc32)c1 | -4.91% (inactive)
CNC[C@H]1OCCCC[C@@H](C)Oc2ccc(NC(=O)c3ccncc3)cc2C(=O)N([C@H](C)CO)C[C@H]1C | 0.415% (inactive)
O=C(C[C@H]1C[C@H]2c3cc(NC(=O)NC4CCCC4)ccc3O[C@H]2[C@H](CO)O1)NCCc1ccccc1 | -0.115% (inactive)
CCCNC(=O)[C@H]1[C@H](CO)[C@H]2Cn3c(cccc3=O)[C@H]2N1Cc1ccccc1Cl | -2.68% (inactive)
C[C@@H]1CN([C@@H](C)CO)C(=O)c2cc(NS(=O)(=O)c3cn(C)cn3)ccc2O[C@@H](C)CCCCO[C@@H]1CN(C)Cc1ccncc1 | 4.01% (inactive)
CC(=O)Nc1ccc(S(=O)(=O)Nc2ccc(N3CCCCC3)cc2)cc1 | 63.2% (active)
COc1ccc(/C=C2/SC(=O)N(CCCCCC(=O)Nc3ccccc3C(=O)O)C2=S)cc1 | 55.1% (active)
CN(C)C(=O)[C@@H]1[C@@H](CO)[C@@H]2Cn3c(ccc(-c4ccncc4)c3=O)[C@H]1N2C(=O)NC1CCCC1 | -5.42% (inactive)
C[C@H](CO)N1C[C@H](C)[C@@H](CN(C)Cc2ccc(-c3ccccc3)cc2)Oc2ccc(NC(=O)CCC(F)(F)F)cc2CC1=O | 72.1% (active)
C[C@@H]1CN([C@H](C)CO)C(=O)Cc2cc(NC(=O)Nc3cccc4ccccc34)ccc2O[C@@H]1CN(C)Cc1ccc(C(F)(F)F)cc1 | -4.39% (inactive)
C[C@H](CO)N1C[C@H](C)[C@H](CN(C)C(=O)NC2CCCCC2)Oc2ccc(NC(=O)CCCN(C)C)cc2CC1=O | -7.51% (inactive)
COc1ccc(OC)c(Cc2cnc3nc(N)nc(N)c3c2C)c1 | 62.9% (active)
CCOc1ncccc1C(=O)Nc1ccc2c(c1)OCCO2 | -5.13% (inactive)
CC(C)(C)c1ccc(Oc2ccc(N)cc2)cc1 | 65.3% (active)
CNC[C@H]1OCCCC[C@@H](C)Oc2ccc(NC(=O)Nc3ccc(C(F)(F)F)cc3)cc2C(=O)N([C@H](C)CO)C[C@H]1C | -7.97% (inactive)
CCC(=O)Nc1ccc(Nc2nc(Cl)nc(Nc3ccc(NC(=O)CC)cc3)n2)cc1 | 7.36% (inactive)
CC=Cc1ccc2n(c1=O)C[C@@H]1[C@@H](CO)[C@H](C(=O)N(C)C)N(CC3CCOCC3)[C@H]21 (mixture of isomers) | -1.84% (inactive)
